According to ChEMBL document CHEMBL3988442, “University of Dundee, Small-Polar-MMV Screening Library” (2021):
Screen size: about 48,000 compounds; about 13,000 (27%) showed an effect of 50% or more. This is one part of the list.

System: Wolbachia pipientis
Experiment: Anti-Wolbachia Cell-Based Screen
Assay type: functional
Design: scale not given: in the data most compounds retested in dose-response had high values
Details: 5 µM

Structure (SMILES) | Percent Effect
C[C@@H]1C[C@H]2CN(Cc3nccs3)C[C@H]2O1.O=C(O)C(F)(F)F | -5.34%
Cn1cc(CN2C[C@H]3CN(c4cncnc4)C(=O)[C@H]3C2)cn1.O=C(O)C(F)(F)F | -0.6359%
Cc1csc(CN2CCC[C@]3(C[C@H](Oc4ccccn4)CO3)C2)n1.O=C(O)C(F)(F)F.O=C(O)C(F)(F)F | -0.2968%
CN(C)C[C@@H]1C[C@@H]2CN(c3ncc(F)cn3)CC[C@@H]2N1C.O=C(O)C(F)(F)F.O=C(O)C(F)(F)F.O=C(O)C(F)(F)F | -18.44%
O=C(O)C(F)(F)F.O=C(O)C(F)(F)F.c1cncc(OC[C@@]23CCC[C@@H]2CN(C2CCOCC2)C3)c1 | 96.07%
O=C(NC1CC(F)(F)C1)[C@]12COC[C@H]1CN(Cc1cccnc1)C2.O=C(O)C(F)(F)F.O=C(O)C(F)(F)F | 1.025%
Cc1noc(C)c1CN1C[C@@H]2C[C@H](C(=O)NCC3CC3)N(C)[C@@H]2C1.O=C(O)C(F)(F)F.O=C(O)C(F)(F)F | 97.39%
c1cc(NC2CC3(CCN(Cc4cscn4)C3)C2)ncn1 (centres undefined) | 101.6%
CC(C)S(=O)(=O)N1C[C@@H](c2ccccc2)[C@H]2[C@H]1CCCCCN2C | 189.5%
O=C(O)C(F)(F)F.O=C(O)C(F)(F)F.c1cc(CO[C@H]2CC[C@H]3[C@H]2OCCN3Cc2nccs2)ccn1 | 124.9%
O=C(O)C(F)(F)F.O=C(c1ccc[nH]1)N1CCC2(CCCN2Cc2cccnc2)CC1 | -12.51%
Cc1nc(C)c(C)c(N2CCC3(CCN(C)C3)C2)n1 (centres undefined) | -3%
Cc1cc(NC2CC3(CCN(Cc4cscn4)C3)C2)ncn1 (centres undefined) | 115%
CN(C)C(=O)CN1CC=C(c2cnn(Cc3ccccc3)c2)CC1 | 99.64%
Cn1c(=O)n(C)c2cc(C3SCC(=O)Nc4ccsc43)ccc21 (centres undefined) | 27.99%
O=C1[C@@H]2CCN(C3CCC3)C[C@@H]2OCCN1Cc1ccncc1 | -0.008003%
Cc1nc[nH]c1CN1C[C@@H]2OCCN(c3ncccn3)[C@@H]2C1.O=C(O)C(F)(F)F | -20.21%
CCn1ccnc1CN1CCN(C(C)C)CC1C (centres undefined) | -27.31%
CC(=O)c1cc(C(=O)N2CC[C@@H]3CC[C@H](C2)N3C)c(=O)[nH]c1C | -5.325%
CNc1nccnc1C1CCN(C(C)C)CC1 | 92.81%
CC1=NOC2(CCN(Cc3c[nH]c4ccccc34)CC2)C1 | 112.6%
CO[C@@H]1CCN(Cc2cccs2)[C@@H]2CN(Cc3ccncc3)C[C@@H]21.O=C(O)C(F)(F)F.O=C(O)C(F)(F)F.O=C(O)C(F)(F)F | 96.91%
CC(=O)N1CCCC2(CN(Cc3ccncc3)CCO2)C1 (centres undefined) | -7.212%
O=C(O)C(F)(F)F.O=C(O)C(F)(F)F.c1ccc(CO[C@H]2CC[C@H]3[C@H]2OCCN3Cc2nccs2)nc1 | -10.71%
CC(Cn1cncn1)NCCN1CCc2ccccc21 (centres undefined) | 1.288%
Cc1noc(C)c1CN1CC[C@@H]2O[C@H](COCC(C)C)CC[C@@H]21.O=C(O)C(F)(F)F | 9.009%
CC[C@H]1CN2CC[C@H]1C[C@@H]2CNC(=O)NC1CCCCC1 | -4.604%

Structure (SMILES) | Percent Effect
CCN1CC2(CC1=O)CN(Cc1ccccn1)CCN(C(C)=O)C2.O=C(O)C(F)(F)F.O=C(O)C(F)(F)F (centres undefined) | 108.4%
Nc1cnc(-c2cccc3c2CCNC3)cn1 | 7.253%
Fc1ccccc1CN1C[C@@H]2OCCN(c3ncccn3)[C@@H]2C1 | 1.64%
Cc1nc(N2C[C@H]3CNC[C@H]3C2)c2sccc2n1 | 3.045%
NCC1(c2cccc(C(F)(F)F)c2)CCCCC1 | -7.297%
CN1CCc2nc3c(c(N)c2C1)CCCN3C | 105.5%
CO[C@H]1CCN(Cc2cccs2)[C@@H]2CN(Cc3ccncc3)C[C@H]12.O=C(O)C(F)(F)F.O=C(O)C(F)(F)F.O=C(O)C(F)(F)F | 110%
O=C(O)C(F)(F)F.c1coc(CNc2ncc3c(n2)C2(CCNC2)COC3)c1 (centres undefined) | -4.361%
COCCO[C@H]1COCCN(C2CCN(C)CC2)C1 | -1.205%
COC(=O)c1ccc(C2SCC(=O)Nc3ccsc32)cc1 (centres undefined) | -2.415%
CNC(=O)[C@@H]1C[C@H]2CN(Cc3c(C)noc3C)C[C@H]2N1C(C)C.O=C(O)C(F)(F)F.O=C(O)C(F)(F)F | -23.54%
Cl.O=C(C1CCCCC1)N1CC2(CCNCC2)C1 | -23.98%
O=C(CSc1ccccn1)N1CCN(CCO)[C@@H]2CS(=O)(=O)C[C@@H]21 | -2.402%
CC(C)N1[C@H](Cn2cncn2)C[C@@H]2CN(c3ncccn3)CC[C@@H]21.O=C(O)C(F)(F)F | 2.319%
CCN(CCN1CCCCCC1)C(=O)COc1cccnc1 | -15.49%
Cl.NCC1(c2cccc(Br)c2)CCOCC1 | -3.113%
Cc1nc(O)cc(CN2CC=C(c3cnn(C(C)(C)C)c3)CC2)n1 | 6.105%
CN(C)C(=O)COC[C@@]12CCC[C@@H]1CNC2.O=C(O)C(F)(F)F | -7.185%
CC(C)CN1CCC2(COCc3cnc(-c4ccccc4)nc32)C1.O=C(O)C(F)(F)F (centres undefined) | 105.5%
O[C@@]1(CNCCCNc2cccnc2)CCCN2CCCC[C@@H]21 | 3.199%
Cc1ccc(N2C[C@@H]3OCCN(CC4CC4)[C@@H]3C2)nn1.O=C(O)C(F)(F)F | 101.4%
O=C(NC[C@H]1C[C@@H]2CCN1C[C@@H]2CN1CCOCC1)Nc1ccsc1 | 0.8179%
COc1cc(N2CC[C@@H]3[C@@H](CC2)OCCN3CC2CC2)ncn1 | 103%
O=C(O)C(F)(F)F.c1ccc(-c2ncc3c(n2)C2(CCN(CC4CC4)C2)COC3)cc1 (centres undefined) | 6.483%
O=C1OCCC1N1CCN(C(=O)Cc2c[nH]c3ccccc23)CC1 (centres undefined) | 5.817%
CC(C)(C)n1cc(C2=CCN(CCc3ccccc3)CC2)cn1 | -9.314%
O=C1CSC(c2ccc(O)cc2)c2sccc2N1 (centres undefined) | -5.574%
